Compound activity (PubChem)
Pol eta inh – DNA polymerase eta (human) inhibition; recombinant Pol eta, fluorescent DNA replication assay; actives 1.2% (n = 390,000); AID 588591; Potency, µM (top dose mostly 114 µM), for the others: top-dose activity change, negative = inhibition, usual class: inhibitors; note: potency is the fitted concentration of half-maximal effect; % is set by controls: 0 for no effect and ±100 for the full control effect
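Pol eta at 10 nM preincubated with compounds 15 min at room temperature; reaction started with fluorescent substrate (50 nM final) and read kinetically at 0 and 10 min.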
PI5P4Ka inh – inhibitors of human PI5P4K alpha; P48426; PI5P4Kalpha enzyme, ADP-Glo luminescence, 60 min; hits give low values; max response, %; actives 1.2% (n = 330,000); active = max response of -50% or lower; inconclusive = between -30% and -50%; inactive = -30% or higher; note: value at the top dose of about 77 µM; % is set by controls: 0 for no effect and ±100 for the full control effect
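Human PI5P4Kalpha with substrate in 0.038 M HEPES pH 7.4, 0.28 mM EGTA, 0.1% CHAPS, 5% DMSO; reaction started with 5 microM ATP (final), 60 min at room temperature. ADP formed read by ADP-Glo luminescence.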
POLK inh – inhibitors of human DNA polymerase kappa | Q9UBT6 | purified Pol kappa, fluorescent DNA synthesis assay, 10 min | Potency, µM (doses to about 107 µM), inactives show at the highest dose activity, negative = inhibition, most hits filed as inhibitors | actives 0.53% (n = 400,000); note: potency is the fitted concentration of half-maximal effect; % is set by controls: 0 for no effect and ±100 for the full control effect
Target sequence (Q9UBT6 whole entry, looked up): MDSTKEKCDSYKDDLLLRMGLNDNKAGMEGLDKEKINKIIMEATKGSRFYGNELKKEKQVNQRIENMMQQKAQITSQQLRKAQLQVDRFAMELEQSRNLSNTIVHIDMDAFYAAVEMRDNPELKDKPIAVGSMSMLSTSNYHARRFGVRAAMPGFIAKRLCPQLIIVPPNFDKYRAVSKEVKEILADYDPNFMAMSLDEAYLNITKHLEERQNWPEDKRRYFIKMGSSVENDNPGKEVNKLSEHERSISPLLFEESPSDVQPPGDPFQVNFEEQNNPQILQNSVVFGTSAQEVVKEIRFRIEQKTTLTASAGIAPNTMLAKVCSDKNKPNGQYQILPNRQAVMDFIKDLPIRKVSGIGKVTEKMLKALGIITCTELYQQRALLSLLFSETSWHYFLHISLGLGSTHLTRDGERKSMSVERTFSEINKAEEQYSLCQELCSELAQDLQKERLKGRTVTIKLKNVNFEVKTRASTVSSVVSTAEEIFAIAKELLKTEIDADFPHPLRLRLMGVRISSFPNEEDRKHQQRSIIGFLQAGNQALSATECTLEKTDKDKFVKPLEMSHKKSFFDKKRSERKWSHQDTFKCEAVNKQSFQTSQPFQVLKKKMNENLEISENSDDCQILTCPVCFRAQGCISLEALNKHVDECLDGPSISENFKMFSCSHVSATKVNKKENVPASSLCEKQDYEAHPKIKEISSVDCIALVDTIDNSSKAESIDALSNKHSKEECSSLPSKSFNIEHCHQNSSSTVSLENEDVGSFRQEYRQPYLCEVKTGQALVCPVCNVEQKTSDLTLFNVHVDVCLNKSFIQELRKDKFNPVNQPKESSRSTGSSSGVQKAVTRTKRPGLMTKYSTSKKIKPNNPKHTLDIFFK
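Activity was followed as the change in fluorescence between reads at 0 and 10 min after starting the reaction with 50 nM substrate. Beforehand, 10 nM polymerase had been preincubated with compound for 15 min at room temperature.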
Pol beta inh – inhibitors of human DNA polymerase beta; Pol beta primer extension/strand displacement, fluorescence kinetic; AID 485314; Potency, µM (highest dose often 114 µM), for the others: at the top dose activity change, negative = inhibition, usual class: inhibitors; P06746; actives 1.3% (n = 340,000); note: potency is the fitted concentration of half-maximal effect; % is set by controls: 0 for no effect and ±100 for the full control effect
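Preincubation: enzyme (10 nM) with compound, 15 min, RT. Reaction: substrate added to 50 nM final. Reads: 0 and 10 min. Analysis: normalized, Hill fit.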
POLI inh – inhibitors of human DNA polymerase iota; Pol iota fluorescent replication assay, 10 min; Q9UNA4; Potency, µM (titrated, usually from 115 µM), for the others: at the top dose activity, negative = inhibition, hits mostly inhibitors; actives 1% (n = 390,000); note: potency is the fitted concentration of half-maximal effect
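Pol iota at 10 nM preincubated 15 min with compounds at room temperature; reaction started with fluorescent substrate, 50 nM final. Fluorescence read kinetically at 0 and 10 min; buffer-only wells as negative control.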
WRN inhibitor – inhibitors of human WRN helicase; WRN helicase unwinding, fluorescent forked duplex, kinetic; Potency, µM (highest dose often 114 µM), for inactives: top-dose activity change, negative = inhibition, usual class: inhibitors; actives 0.46% (n = 360,000); AID 651768; note: potency is the fitted concentration of half-maximal effect; % is set by controls: 0 for no effect and ±100 for the full control effect; nearly all actives have a fitted effect of over 55% in size
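Kinetic red-fluorescence monitoring (525/598 nm) tracks WRN helicase activity after 100 nM fluorophore-quencher forked duplex and 2 mM ATP are added to 20 nM enzyme pretreated 15 min at room temperature with compound.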
* hit, by the source's call; [ ] = another dose, or the depositor's remark. An excerpt weighted towards active compounds, which were near 2.8% of everything screened. Unless noted, calls come from the whole dose curve; as a rule, active = well fitted curve in the direction sought with a large enough effect; inconclusive = small, poorly fitted or top-dose-only effect, or another doubt; inactive = no such curve, though single readings can be large; an effect the other way counts as inactive or inconclusive.

Screening Cc1cc(O)c(C(=O)/C=C/c2ccc(C(C)C)cc2)c(=O)o1 returned Pol eta inh -13.0%, PI5P4Ka inh -62.7*, POLK inh -19.3%, Pol beta inh 3.6%, POLI inh -7.8% and WRN inhibitor -29.9%.
Screening O=C(COc1cccnc1[N+](=O)[O-])Nc1cccc(S(=O)(=O)N2CCCCC2)c1 returned Pol eta inh -20.9%, PI5P4Ka inh 2.9, POLK inh 3.4%, Pol beta inh -12.0%, POLI inh 1.4% and WRN inhibitor -23.0%.
For CCN(CC)CCNC(=O)c1ccc(Cn2c(=O)c3cccn3c3cccnc32)cc1 the results were POLK inh -2.4%, Pol beta inh 20.3% and POLI inh inconclusive.
`O=C(NCCc1ccncc1)c1ccc2nc(Cc3cccc(Cl)c3)oc2c1` gave Pol eta inh -24.2%, PI5P4Ka inh 3.2, POLK inh -19.0%, Pol beta inh -0.3%, POLI inh 12.9% and WRN inhibitor -15.3%.
Screening N=c1ccn2c(n1)OC1C(O)[C@@H](CO)O[C@H]12 (stereo partly specified) returned POLK inh 5.6% and POLI inh inconclusive.
Screening O=C(CSc1ccccc1)Nc1ccc(C(=O)Nc2ccc(O)cc2)cc1 returned Pol eta inh -3.1%, PI5P4Ka inh -10.6, POLK inh -9.8%, Pol beta inh 79.4µM*, POLI inh -18.6% and WRN inhibitor -7.2%.
`CN=c1sc(C(=O)Nc2cccc(Cl)c2)cc(=O)n1C` gave Pol eta inh -10.5%, PI5P4Ka inh -62.3*, POLK inh -1.5%, Pol beta inh 31.8%, POLI inh -11.5% and WRN inhibitor -14.5%.
Screening CCOC(=O)C1CCN(c2ncnc3c2cnn3-c2ccc(OC)cc2)CC1 returned Pol eta inh -7.0%, POLK inh -22.8%, Pol beta inh 50.1µM*, POLI inh 10.8% and WRN inhibitor -19.5%.
Screening Cc1cccnc1CNC(=O)C1(C)CCCN1CC(C)C (stereo unspecified) returned PI5P4Ka inh -3.0 and WRN inhibitor 14.5%.
Screening C=CCc1cccc2cc(-c3nc4ccc(C)cc4[nH]3)c(=O)oc12 returned POLK inh -6.8%[60.1 µM], Pol beta inh 6.6% and POLI inh inconclusive.
CC(C)c1ccc(S(=O)(=O)/N=C2/C=C(Sc3ncn[nH]3)C(=O)c3ccccc32)cc1 was read as Pol eta inh 12.6µM*, PI5P4Ka inh -78.6*, POLK inh 79.4µM*, Pol beta inh 22.4µM*, POLI inh 3.55µM* and WRN inhibitor 31.6µM*.
`CCN(CC)c1cc2c(cc1F)c(=O)c(S(=O)(=O)c1ccc(OC)cc1)cn2CC` gave Pol eta inh -25.0%, POLK inh -9.6%, Pol beta inh 1.0% and POLI inh -11.5%.
`O=C(/C=C/c1ccco1)N(Cc1ccc(Cl)cc1)C1CCS(=O)(=O)C1` (stereo unspecified) gave Pol eta inh inconclusive, PI5P4Ka inh -27.9, POLK inh inconclusive, Pol beta inh 2.4%, POLI inh 39.8µM* and WRN inhibitor 13.3%.
`O=C(CC1CCCCC1)N1CCCC(c2nc(-c3ccc(S(=O)(=O)N4CCCC4)cc3)no2)C1` (stereo unspecified) gave Pol eta inh inconclusive, POLK inh -5.6%[60.1 µM], Pol beta inh 35.5µM*, POLI inh inconclusive and WRN inhibitor -25.7%.
For O=[N+]([O-])c1ccc(-c2ccc(/C=N/c3c(-c4ccco4)nc4ccccn34)o2)c(Cl)c1 the results were Pol beta inh -11.6%.
`O=[N+]([O-])c1ccc2[nH]c(=S)sc2c1` gave Pol eta inh 7.9%, PI5P4Ka inh -75.0*, POLK inh -2.4%, POLI inh -7.3% and WRN inhibitor -7.7%.
COc1cc(OC)cc(N2C(=O)CC(N3CCC(C(=O)N4CCCCC4)CC3)C2=O)c1 (stereo unspecified) was read as Pol eta inh inconclusive, PI5P4Ka inh 3.3, POLK inh -40.8%, Pol beta inh 20µM*, POLI inh inconclusive and WRN inhibitor -16.3%.
Screening COc1cc(C2c3c(oc4ccccc4c3=O)C(=O)N2c2nccs2)ccc1O (stereo unspecified) returned Pol eta inh 79.4µM*, PI5P4Ka inh -7.2, POLK inh -6.3%, Pol beta inh -22.0%, POLI inh 3.2% and WRN inhibitor -18.3%[11.6 µM].
COc1ccccc1C1(O)CC2CCC(C1)N2S(=O)(=O)c1ccc(C(C)=O)cc1 (stereo unspecified) was read as Pol eta inh -14.9%, POLK inh -12.3%[60.1 µM], Pol beta inh 0.8%, POLI inh 100µM* and WRN inhibitor -3.6%[57.1 µM].
Screening COc1cc2nc(Nc3ccc(C)c(C)c3)nc(N)c2cc1OC returned Pol eta inh inconclusive, PI5P4Ka inh inconclusive, POLK inh -6.8%, Pol beta inh inconclusive, POLI inh 8.4% and WRN inhibitor inconclusive.
For Cc1c(CCC(=O)NCCCn2ccnc2)c(=O)oc2cc3oc4c(c3cc12)CCCC4 the results were Pol eta inh -5.8%, PI5P4Ka inh 8.1, POLK inh 5.8%, Pol beta inh -1.7%, POLI inh 21.7% and WRN inhibitor 3.6%.
For O=C(CSc1nc2[nH]ncc2c(=O)[nH]1)Nc1ccc(Cl)cc1 the results were Pol eta inh 3.0%, PI5P4Ka inh -3.7, POLK inh 7.8%, POLI inh -1.2% and WRN inhibitor -6.1%.
`O=c1c2cc(C(F)(F)F)ccc2sn1-c1ccccc1` gave Pol eta inh -17.2%, PI5P4Ka inh -102.2* and WRN inhibitor -1.3%.
C/C=C/C(=O)Nc1cccc(C2=NOC3(C2)C[C@H](C(N)=O)N(C(=O)/C=C/C)C3)c1 (stereo partly specified) was read as Pol eta inh -1.5%, PI5P4Ka inh 0.5, POLK inh -15.3%, Pol beta inh 3.2%, POLI inh -16.5% and WRN inhibitor 2.8%.
`CN1C(C(=O)NCc2ccccc2)CC2Cn3c(nc4cc5ccccc5cc43)C21` (stereo unspecified) gave Pol eta inh 1.5%, PI5P4Ka inh 2.2, POLK inh -7.2%, Pol beta inh -6.3%, POLI inh 10.3% and WRN inhibitor 5.4%.
